Screens (PubChem)
Shown are actives, neighbours in structure and some others; about 12% of the full set was active somewhere.
AMA1 RON2 block = inhibitors of Plasmodium falciparum AMA1-RON2 interaction; 0.2% of 360,000 active; Potency, µM (titrated, usually from 58.2 µM), for the others: at the highest dose activity change, negative = inhibition, hits mostly inhibitors; AlphaScreen AMA1-biotinylated RON2 peptide binding;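 note: 0% = vehicle wells and -100% = peptide control; nearly all actives have a fitted effect of over 45% in size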
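AMA1 (3D7) with his tag at 25 nM final met compounds first, then biotinylated RON2 peptide at 25 nM; detection used donor plus acceptor beads, 10 µg/mL apiece, read by AlphaScreen after 30 min at room temperature.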
Pf growth 96h = P. falciparum growth inhibition at 96 hours; P. falciparum luciferase reporter growth, 96 h; Potency, µM (titrated, usually from 28.7 µM), without a hit: at the highest dose activity change, negative = inhibition, hits mostly inhibitors; AID 504834; 6.9% of 320,000 active; note: % is set by controls: 0 for no effect and ±100 for the full control effect
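96 h incubation, 37 C, 5% CO2, of luciferase-reporter P. falciparum-infected RBCs (2% hematocrit, 0.05% parasitemia final) with test compounds; endpoint luminescence.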
Pf growth 48h = inhibits P. falciparum growth in the first generation, 48 h | Potency, µM (doses to about 28.7 µM), inactives show top-dose activity change, negative = inhibition, actives largely listed as inhibitors | 5.9% of 310,000 active | P. falciparum luciferase growth in erythrocytes, 48 h; note: % is set by controls: 0 for no effect and ±100 for the full control effect
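Growth was read as firefly luciferase luminescence after a 48 h, 37 C, 5% CO2 exposure of compounds to reporter-bearing P. falciparum cultures (0.1% parasitemia, 2% hematocrit final) in Albumax-supplemented RPMI 1640.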
HCV inhibitor = blocks hepatitis C virus; AID 651820; Huh7.5.1 HCVcc-Cre infection, luciferase reporter, 44 h; Potency, µM (doses to about 41.8 µM), for the others: at the highest dose activity change, negative = inhibition, hits mostly inhibitors; 3.4% of 340,000 active; note: % is set by controls: 0 for no effect and ±100 for the full control effect
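Whole-lifecycle infectious HCVcc-Cre system; cells 1,000/well, compound then virus (~0.5 moi) added 4 h after plating, 44 h culture. Luciferase read 15 sec following 15 min substrate incubation, room temp.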
SARS PLP yeast = SARS-CoV PLP inhibition in yeast | S. cerevisiae expressing SARS-CoV PLpro, growth rescue | Potency, µM (titrated, usually from 32.9 µM), for the others: at the top dose activity, positive = growth rescue, usual class: activators | 0.19% of 330,000 active | AID 485353; calls by dose curve; note: 0% is about no effect; nearly all actives have a fitted effect of over 55% in size
NS1 inh = influenza NS1 inhibition. Potency, µM (highest dose often 46.1 µM), for inactives: at the highest dose activity, positive = more growth. 0.4% of 270,000 active; calls by dose curve; note: actives are rising curves; nearly all actives have a fitted effect of over 50% in size
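Growth recovery, yeast-based: influenza A NS1 expressed in S. cerevisiae causes slow growth, and suppressors are detected by OD600. The parent strain without NS1 is used as positive control.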
* = called active by the depositor; ? = inconclusive; . = not tested or not shown; [ ] = remark or other dose. Unless noted, calls come from the whole dose curve; as a rule, active = well fitted curve in the direction sought with a large enough effect; inconclusive = small, poorly fitted or top-dose-only effect, or another doubt; inactive = no such curve, though single readings can be large; an effect the other way counts as inactive or inconclusive. Potency is the fitted concentration of half-maximal effect.

SMILES	AMA1 RON2 block	Pf growth 96h	Pf growth 48h	HCV inhibitor	SARS PLP yeast	NS1 inh
CC(C)CCNC(=O)C(c1ccc(O)cc1)N(C(=O)C1COc2ccccc2O1)c1cccc(O)c1 (configuration not stated)	6%	?	12µM*	-25%	1%	-5%
COc1ccc(OCC(O)CN(C2CCCCC2)C2CCCCC2)cc1 (configuration not stated)	-11%	5.9µM*	?	-5%	-8%	-4%
O=C(O)c1cnc(-c2ccccc2)nc1Oc1ccccc1	13%	27%	4%	3.5µM*	-1%	.
COC(=O)c1ccc(C23CC4(C2)[C@H](CN(Cc2ccc(-c5ccccc5)cc2)[C@@H]4c2ccccc2)C3c2ccc(Cl)nc2)cc1 (some centres not stated)	-1%	?	12µM*	14%	0%	?
FC(F)(F)c1ccc(-c2noc(CN3CCCN(C4CCCCC4)CC3)n2)cc1	7%	9.3µM*	?	?	-1%	0%
C/C(=N\NC(N)=S)c1cc(-c2ccccc2)c(-c2ccccc2)s1	54%	?	9.3µM*	6.3µM*	9%	-14%
O=C1CN(S(=O)(=O)c2cccc(Br)c2)CCN1	2%	.	.	4%	-1%	.
CN(Cc1ccccc1)C(=O)c1ccc(NC(=O)Cc2cccc(NC(=O)C3CCCN(C(=O)CCc4ccccc4)C3)c2)cc1 (configuration not stated)	-10%	1.5µM*	3.7µM*	?	2%	.
COc1ccc(Cc2nnc(SC(C)C(=O)Nc3ccc(F)cc3Cl)o2)cc1 (configuration not stated)	8%	?	1%	-13%[8.37 µM]	2%	.
O=C(OCC(=O)N1CCc2ccccc2C1)c1c(F)cccc1Cl	3%	.	.	-12%	0%	.
CC(C)CCSc1nc2[nH]ncc2c(=O)[nH]1	-2%	13%	?	21%	3%	.
CC(C)(C)OC(=O)NCCCCCNC(=O)c1[nH]cnc1C(=O)Nc1ccccc1	120%	?	?	-1%	4%	.
O=C(c1ccc(C#Cc2ccccc2)o1)N1CCN(c2ccccn2)CC1	-23%	8.3µM*	-19%	?	-16%	-96%
S=c1[nH]c2ccccc2o1	11%	3%	16%	18%	0%	1%
CCCNC(=O)C1(C)CCCN(Cc2ccc(-c3ccccc3)cc2)C1 (configuration not stated)	9%	.	.	.	.	.
COc1cccc(NC(=O)C2CCN(C(=O)[C@@H]3Cc4ccccc4CN3C(=O)OC(C)(C)C)CC2)c1	18%	?	10µM*	-16%	3%	9%
COc1ccccc1NC(=O)NC(=O)c1ccccc1	2%	-9%	201%	-3%	-2%	-4%
CN(Cc1ccccc1)c1nc2c(c(=O)[nH]c(=O)n2C)n1Cc1ccccc1	-1%	-14%	?	-11%	-4%	-4%
CCC(COC)NCc1cn(-c2ccc(OC)cc2)nc1-c1cccc(F)c1 (configuration not stated)	-6%	?	12µM*	-4%	-2%	0%
Cc1ccc(-c2nsc(SCC(=O)NCC3CCCO3)n2)cc1 (configuration not stated)	-15%	63%	18%	10µM*	-1%	.
CCOC(=O)N(C)S(=O)(=O)c1ccccc1[N+](=O)[O-]	0%	13%	-5%	14%	3%	.
O=[N+]([O-])c1ccccc1/C=N\N1CCN(c2ccccc2)CC1	22µM*	21%	37%	-8%	-2%	-1%
CN1CCN(c2ncnc3c2ncn3[C@H]2CN(Cc3ccc(F)cc3)C[C@@H](CO)O2)CC1	-4%	.	.	.	.	.
CC1(C)CC[C@]2(C(=O)O)CC[C@]3(C)C(=CC[C@@H]4[C@@]5(C)CC[C@H](O[C@@H]6O[C@H](C(=O)O)[C@@H](O)[C@H](O[C@@H]7OC[C@H](O)[C@H](O)[C@H]7O)[C@H]6O)C(C)(C)[C@@H]5CC[C@]43C)[C@@H]2C1	-2%	.	.	11µM*	0%	.
C=C1C(n2cnc3c(=O)[nH]c(N)nc32)C[C@H](O)[C@H]1CO (some centres not stated)	.	6µM*	?	.	.	.
SMILES	AMA1 RON2 block	Pf growth 96h	Pf growth 48h	HCV inhibitor	SARS PLP yeast	NS1 inh
Cc1csc(N)n1	36%	-25%	21%	-1%[8.37 µM]	-2%	-2%
Cc1cccc(OC(=O)NCCOC(=O)N(O)c2ccc(Cl)cc2)c1	8%	7.4µM*	62%	26%	29%	2%
Oc1ccc(N2CCN(Cc3nc4ccccc4[nH]3)CC2)cc1	15%	?	-17%	11%	4%	-9%
COc1ccc(-n2c(SCC(=O)O)nc3sc4c(c3c2=O)CCC4)cc1	-21%	?	-4%	3%	0%	2%
O=C(N/N=C/C1CC2CCC1C2)c1c[nH]c2ccccc12 (configuration not stated)	65%	-11%	19%	20%	-2%	-1%
O=S1(=O)CC(N2CCC(Cc3ccccc3)CC2)CN1CCc1ccccc1 (configuration not stated)	-20%	.	.	.	.	.
O=c1[nH]c2cccc(F)c2n2cccc12	-8%	2%	4%	3%	0%	-2%
Cc1cc([N+](=O)[O-])cc(/C=N\NC(=O)C2COc3ccccc3O2)c1O (configuration not stated)	-1%	?	?	2%	0%	-74%
O=C1c2oc3ccc(F)cc3c(=O)c2C(c2ccc(F)cc2)N1CCCN1CCOCC1 (configuration not stated)	-1%	.	.	13%	.	.
Cn1cc(CN2CCCC(C(=O)Nc3cccc(-c4cc5ccccc5[nH]4)c3)C2)cn1 (configuration not stated)	-29%	81%	?	7.1µM*	0%	?
Cc1cc(C(=O)Cn2ncc(Cl)c(Cl)c2=O)c(C)n1CC(F)(F)F	-11%[11.6 µM]	?	5%	?	-43%	8%
CCCSc1nsc(NC(=O)CC)n1	5%	8.3µM*	176%	-19%	0%	-1%
COC(=O)C[C@H]1C=C[C@@H](C(C(=O)OC)C(=O)OC)CN1C(C)=O	-2%	.	.	5%	.	.
N#Cc1cc(C(=O)c2cc(Cl)ccc2O)cn(-c2ccccc2)c1=O	-14%	1.9µM*	9.3µM*	10%	7%	-14%
c1ccc(Cn2nnc3c(NCC4CCCO4)ncnc32)cc1 (configuration not stated)	3%	12µM*	42%	-21%	2%	2%
O=C1/C(=C\c2ccccc2)C2OCC=C3CN4CCC56c7ccccc7N1C5C2C3CC46 (configuration not stated)	-6%	2.6µM*	2.3µM*	12%	10%	-3%
C[C@@H](CO)NC(=O)c1nc[nH]c1C(=O)N[C@H](C)c1ccccc1	4%	.	.	.	.	.
O=C(NCC1CCCO1)c1c(O)nc2sccn2c1=O (configuration not stated)	18%	-5%	0%	6%	-2%	.
S=c1ncc2[nH]c(=S)[nH]c2[nH]1	10%	.	.	?	.	.
CCc1nn(-c2ccccc2)c2c1-c1cc(OC)c(OC)cc1C1(N2)C(=O)Nc2ccccc21 (configuration not stated)	-22%	2.6µM*	.	?	4%	28%
